Holding throughout (assay): DAPPL (digital affinity profiling via proximity ligation, sequencing); 10 mM Tris-HCl pH 7.5, 50 mM NaCl, 1 mM DTT, 4% glycerol, room temperature, 30 min; GST-TFs on glutathione beads, 16-mer random dsDNA library, 0.1% formaldehyde crosslink after washing; high values mean tight binding
One experiment concerns the target T1, FLI1 (Homo sapiens, UniProt Q01543 1-452).
T1 sequence: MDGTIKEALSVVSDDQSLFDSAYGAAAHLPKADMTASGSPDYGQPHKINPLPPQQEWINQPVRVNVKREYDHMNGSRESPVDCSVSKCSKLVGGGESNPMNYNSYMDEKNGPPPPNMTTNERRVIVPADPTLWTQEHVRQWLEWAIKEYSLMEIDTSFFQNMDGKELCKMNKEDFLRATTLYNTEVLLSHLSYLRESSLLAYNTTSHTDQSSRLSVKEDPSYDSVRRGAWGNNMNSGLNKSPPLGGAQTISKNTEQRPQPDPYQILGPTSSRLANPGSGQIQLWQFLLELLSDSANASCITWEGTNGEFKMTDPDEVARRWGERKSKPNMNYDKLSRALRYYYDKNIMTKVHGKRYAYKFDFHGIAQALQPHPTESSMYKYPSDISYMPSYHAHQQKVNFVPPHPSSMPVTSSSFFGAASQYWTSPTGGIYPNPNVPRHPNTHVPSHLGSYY
Conditions: protein: recombinant; tags: N-terminal GST; dsDNA, one strand shown. The procedure, abridged:
(§1)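 Binding signal is each hexamer's read frequency for a factor divided by its frequency in the tag-only sample. The factors were GST-fused human transcription factors from yeast, captured on glutathione beads, DNA-barcoded and pooled with that sample. Pools were incubated with 200 nmole of a random double-stranded 16-mer DNA library in Tris/NaCl/DTT/glycerol buffer at room temperature for 30 min, then washed, crosslinked with 0.1% formaldehyde, proximity-ligated with BsaI/T4 ligase (1 h, 37 °C), PCR-amplified and sequenced on an Illumina NextSeq500.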

Another experiment deals with T2, ELK1 (Homo sapiens, UniProt P19419 1-428).
T2 sequence: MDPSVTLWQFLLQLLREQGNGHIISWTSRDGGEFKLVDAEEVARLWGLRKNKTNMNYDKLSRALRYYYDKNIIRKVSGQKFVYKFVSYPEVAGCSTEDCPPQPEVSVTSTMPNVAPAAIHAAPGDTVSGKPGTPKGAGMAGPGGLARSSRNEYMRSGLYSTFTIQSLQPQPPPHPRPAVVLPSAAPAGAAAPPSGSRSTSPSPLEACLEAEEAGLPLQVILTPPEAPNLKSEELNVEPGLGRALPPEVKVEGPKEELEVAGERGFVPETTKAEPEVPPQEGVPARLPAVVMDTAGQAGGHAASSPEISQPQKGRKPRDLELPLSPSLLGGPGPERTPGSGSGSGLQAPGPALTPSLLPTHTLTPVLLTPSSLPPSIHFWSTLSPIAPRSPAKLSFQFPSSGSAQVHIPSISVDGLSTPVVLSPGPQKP
Conditions: protein: recombinant; tags: N-terminal GST; dsDNA, one strand shown. The procedure, abridged: as §1

The next experiment deals with T3, GABPA (Homo sapiens, UniProt Q06546 1-454).
T3 sequence: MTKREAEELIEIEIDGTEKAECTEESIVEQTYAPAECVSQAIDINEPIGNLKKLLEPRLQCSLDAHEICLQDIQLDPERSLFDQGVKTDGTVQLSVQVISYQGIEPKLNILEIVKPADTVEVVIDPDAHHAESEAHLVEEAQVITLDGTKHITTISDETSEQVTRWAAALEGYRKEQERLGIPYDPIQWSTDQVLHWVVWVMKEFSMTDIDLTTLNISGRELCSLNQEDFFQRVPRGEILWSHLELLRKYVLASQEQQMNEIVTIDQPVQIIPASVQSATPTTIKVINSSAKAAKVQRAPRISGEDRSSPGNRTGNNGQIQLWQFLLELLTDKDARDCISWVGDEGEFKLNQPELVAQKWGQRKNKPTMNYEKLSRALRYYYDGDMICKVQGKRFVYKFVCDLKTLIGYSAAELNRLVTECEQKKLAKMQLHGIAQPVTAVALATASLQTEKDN
Conditions: protein: recombinant; tags: N-terminal GST; dsDNA, one strand shown. The method in brief:
as §1

The target in another experiment is T4, ERG (Homo sapiens, UniProt P11308 1-479).
T4 sequence: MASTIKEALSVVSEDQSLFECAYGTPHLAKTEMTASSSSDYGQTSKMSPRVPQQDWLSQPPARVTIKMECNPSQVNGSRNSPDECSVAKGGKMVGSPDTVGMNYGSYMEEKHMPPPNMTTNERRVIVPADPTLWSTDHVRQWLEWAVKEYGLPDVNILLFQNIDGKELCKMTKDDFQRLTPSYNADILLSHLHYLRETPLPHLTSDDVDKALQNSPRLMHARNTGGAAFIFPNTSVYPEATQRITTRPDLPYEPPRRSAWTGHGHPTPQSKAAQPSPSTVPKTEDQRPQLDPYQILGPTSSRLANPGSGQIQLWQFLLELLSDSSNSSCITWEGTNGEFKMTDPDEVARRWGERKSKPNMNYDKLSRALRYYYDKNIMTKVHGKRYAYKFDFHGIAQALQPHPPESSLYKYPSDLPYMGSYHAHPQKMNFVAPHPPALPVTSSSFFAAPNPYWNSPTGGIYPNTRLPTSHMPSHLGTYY
Conditions: protein: recombinant; tags: N-terminal GST; dsDNA, one strand shown. The method in brief:
as §1

The target of another experiment is ELF1 (Homo sapiens, UniProt P32519 1-619). Conditions: protein: recombinant; tags: N-terminal GST; dsDNA, one strand shown. The method in brief:
as §1

For another experiment, the target named is T5, EHF (Homo sapiens, UniProt Q9NZC4 1-300).
T5 sequence: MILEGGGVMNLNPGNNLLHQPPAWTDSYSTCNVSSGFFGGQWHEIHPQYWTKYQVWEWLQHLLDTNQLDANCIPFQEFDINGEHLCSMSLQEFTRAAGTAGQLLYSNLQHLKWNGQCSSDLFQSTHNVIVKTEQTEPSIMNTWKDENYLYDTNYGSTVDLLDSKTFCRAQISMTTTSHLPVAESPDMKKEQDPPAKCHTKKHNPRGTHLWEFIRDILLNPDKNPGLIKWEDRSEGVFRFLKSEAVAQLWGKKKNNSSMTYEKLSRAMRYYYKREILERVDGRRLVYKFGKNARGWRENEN
Conditions: protein: recombinant; tags: N-terminal GST; dsDNA, one strand shown. The method in brief:
as §1

For the next experiment, the target named is SPI1 (Homo sapiens, UniProt P17947 1-270). Conditions: protein: recombinant; tags: N-terminal GST; dsDNA, one strand shown. The procedure, abridged: as §1
The target in another experiment is SPIB (Homo sapiens, UniProt Q01892 1-262). Conditions: protein: recombinant; tags: N-terminal GST; dsDNA, one strand shown. The method in brief: as §1
Chain of SPIB (Q01892 whole entry): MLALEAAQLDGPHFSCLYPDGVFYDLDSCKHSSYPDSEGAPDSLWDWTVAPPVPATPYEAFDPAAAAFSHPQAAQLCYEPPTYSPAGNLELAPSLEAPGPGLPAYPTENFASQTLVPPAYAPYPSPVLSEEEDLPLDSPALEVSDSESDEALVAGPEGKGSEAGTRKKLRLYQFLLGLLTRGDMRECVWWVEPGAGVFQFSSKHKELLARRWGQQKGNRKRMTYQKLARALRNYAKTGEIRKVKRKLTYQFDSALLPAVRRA
The next experiment has as its target T6, ELK3 (Homo sapiens, UniProt P41970 1-407).
T6 sequence: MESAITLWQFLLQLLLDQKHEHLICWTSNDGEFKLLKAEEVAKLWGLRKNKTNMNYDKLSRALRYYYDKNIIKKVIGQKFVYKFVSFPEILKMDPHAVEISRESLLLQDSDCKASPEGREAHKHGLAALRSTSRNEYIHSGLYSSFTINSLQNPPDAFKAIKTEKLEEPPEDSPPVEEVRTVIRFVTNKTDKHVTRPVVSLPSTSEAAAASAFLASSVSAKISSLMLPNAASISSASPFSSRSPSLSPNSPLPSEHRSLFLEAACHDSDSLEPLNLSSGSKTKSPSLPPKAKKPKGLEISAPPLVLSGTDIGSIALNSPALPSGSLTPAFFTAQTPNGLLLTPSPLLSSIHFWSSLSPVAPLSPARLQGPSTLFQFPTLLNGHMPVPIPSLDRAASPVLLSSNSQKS
Conditions: protein: recombinant; tags: N-terminal GST; dsDNA, one strand shown. The method in brief: as §1

In another experiment the target is T7, FEV (Homo sapiens, UniProt Q99581 1-238).
T7 sequence: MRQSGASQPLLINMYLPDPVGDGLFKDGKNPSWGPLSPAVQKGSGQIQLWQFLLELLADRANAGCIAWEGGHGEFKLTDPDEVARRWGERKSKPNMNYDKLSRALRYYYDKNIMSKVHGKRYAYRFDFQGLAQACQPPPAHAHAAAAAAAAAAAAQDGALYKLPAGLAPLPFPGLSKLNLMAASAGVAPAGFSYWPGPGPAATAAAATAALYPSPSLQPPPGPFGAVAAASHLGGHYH
Conditions: protein: recombinant; tags: N-terminal GST; dsDNA, one strand shown. The method in brief:
as §1

The target in the next experiment is ETV5 (Homo sapiens, UniProt P41161 1-510). Conditions: protein: recombinant; tags: N-terminal GST; dsDNA, one strand shown. The method in brief:
as §1

In another experiment the target is HSF1 (Homo sapiens, UniProt Q00613 1-529). Conditions: protein: recombinant; tags: N-terminal GST; chain copies: 3; dsDNA, one strand shown. The procedure, abridged:
as §1

The next experiment deals with T8, SPIC (Homo sapiens, UniProt Q8N5J4 1-248).
T8 sequence: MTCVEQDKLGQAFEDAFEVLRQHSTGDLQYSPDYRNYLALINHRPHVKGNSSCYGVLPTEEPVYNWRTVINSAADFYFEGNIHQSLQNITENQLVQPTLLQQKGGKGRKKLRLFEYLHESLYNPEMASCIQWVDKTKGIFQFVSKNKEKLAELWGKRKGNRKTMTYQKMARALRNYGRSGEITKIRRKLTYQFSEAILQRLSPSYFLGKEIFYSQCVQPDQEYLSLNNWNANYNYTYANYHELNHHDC
Conditions: protein: recombinant; tags: N-terminal GST; dsDNA, one strand shown. The method in brief:
as §1

In the next experiment the target is ELF4 (Homo sapiens, UniProt Q99607 1-663). Conditions: protein: recombinant; tags: N-terminal GST; dsDNA, one strand shown. The procedure, abridged: as §1
Chain of ELF4 (Q99607 whole entry): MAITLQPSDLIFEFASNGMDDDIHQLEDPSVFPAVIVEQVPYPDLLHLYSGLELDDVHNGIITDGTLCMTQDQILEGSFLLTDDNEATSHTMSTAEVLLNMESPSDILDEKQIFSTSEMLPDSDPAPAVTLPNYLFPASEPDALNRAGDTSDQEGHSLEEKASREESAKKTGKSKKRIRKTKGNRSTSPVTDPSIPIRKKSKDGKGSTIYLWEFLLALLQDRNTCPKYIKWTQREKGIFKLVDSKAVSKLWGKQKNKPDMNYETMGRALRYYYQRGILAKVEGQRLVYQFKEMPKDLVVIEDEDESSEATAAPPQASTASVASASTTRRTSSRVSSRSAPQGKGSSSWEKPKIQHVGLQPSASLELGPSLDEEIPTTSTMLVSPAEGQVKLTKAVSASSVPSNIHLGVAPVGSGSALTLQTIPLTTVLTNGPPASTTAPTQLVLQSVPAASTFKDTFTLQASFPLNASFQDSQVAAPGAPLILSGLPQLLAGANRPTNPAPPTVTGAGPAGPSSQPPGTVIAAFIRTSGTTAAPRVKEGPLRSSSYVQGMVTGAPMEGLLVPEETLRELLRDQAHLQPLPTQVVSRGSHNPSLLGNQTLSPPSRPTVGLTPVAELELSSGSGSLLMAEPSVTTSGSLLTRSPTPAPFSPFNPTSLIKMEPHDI
Another experiment has as its target T9, ELK4 (Homo sapiens, UniProt P28324-2 1-405).
T9 sequence: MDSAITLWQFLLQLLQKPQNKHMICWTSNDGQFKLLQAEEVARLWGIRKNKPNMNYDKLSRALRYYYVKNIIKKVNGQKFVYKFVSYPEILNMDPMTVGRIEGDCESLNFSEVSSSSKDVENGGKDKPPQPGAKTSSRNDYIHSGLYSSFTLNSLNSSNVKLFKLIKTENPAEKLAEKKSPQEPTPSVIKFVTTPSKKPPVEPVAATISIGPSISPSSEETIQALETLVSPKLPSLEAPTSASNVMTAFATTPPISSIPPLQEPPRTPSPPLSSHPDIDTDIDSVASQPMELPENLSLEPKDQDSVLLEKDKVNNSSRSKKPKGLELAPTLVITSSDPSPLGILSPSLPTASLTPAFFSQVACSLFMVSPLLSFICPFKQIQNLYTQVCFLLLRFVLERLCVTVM
Conditions: protein: recombinant; tags: N-terminal GST; dsDNA, one strand shown. The procedure, abridged:
as §1

A further experiment deals with T10, ETV2 (Homo sapiens, UniProt O00321 1-342).
T10 sequence: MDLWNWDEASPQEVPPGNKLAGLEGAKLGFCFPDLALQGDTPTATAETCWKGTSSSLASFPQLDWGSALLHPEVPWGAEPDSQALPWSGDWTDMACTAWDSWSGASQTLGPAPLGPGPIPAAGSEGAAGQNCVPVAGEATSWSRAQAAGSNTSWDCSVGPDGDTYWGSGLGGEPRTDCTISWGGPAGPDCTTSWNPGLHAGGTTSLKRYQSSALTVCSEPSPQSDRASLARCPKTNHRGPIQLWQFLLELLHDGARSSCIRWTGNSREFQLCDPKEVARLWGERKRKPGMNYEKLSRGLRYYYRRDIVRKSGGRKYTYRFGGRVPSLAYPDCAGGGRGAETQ
Conditions: protein: recombinant; tags: N-terminal GST; dsDNA, one strand shown. The procedure, abridged: as §1

Another experiment has as its target T11, ELF3 (Homo sapiens, UniProt P78545 1-371).
T11 sequence: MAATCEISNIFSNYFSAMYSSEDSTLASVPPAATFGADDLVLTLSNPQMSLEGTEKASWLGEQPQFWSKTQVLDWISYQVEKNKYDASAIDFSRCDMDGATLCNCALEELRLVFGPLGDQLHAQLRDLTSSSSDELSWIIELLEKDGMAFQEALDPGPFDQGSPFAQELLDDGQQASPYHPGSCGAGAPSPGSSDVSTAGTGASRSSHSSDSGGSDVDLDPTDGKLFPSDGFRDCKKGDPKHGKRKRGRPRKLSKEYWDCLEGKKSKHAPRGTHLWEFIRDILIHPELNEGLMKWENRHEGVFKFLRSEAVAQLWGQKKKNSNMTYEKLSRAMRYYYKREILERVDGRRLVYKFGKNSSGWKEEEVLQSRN
Conditions: protein: recombinant; tags: N-terminal GST; dsDNA, one strand shown. The procedure, abridged: as §1

For the next experiment, the target named is CRX (Homo sapiens, UniProt O43186 1-299). Conditions: protein: recombinant; tags: N-terminal GST; dsDNA, one strand shown. The method in brief:
as §1

For a further experiment, the target named is ETV1 (Homo sapiens, UniProt P50549 1-477). Conditions: protein: recombinant; tags: N-terminal GST; dsDNA, one strand shown. The method in brief: as §1
Chain of ETV1 (P50549 whole entry): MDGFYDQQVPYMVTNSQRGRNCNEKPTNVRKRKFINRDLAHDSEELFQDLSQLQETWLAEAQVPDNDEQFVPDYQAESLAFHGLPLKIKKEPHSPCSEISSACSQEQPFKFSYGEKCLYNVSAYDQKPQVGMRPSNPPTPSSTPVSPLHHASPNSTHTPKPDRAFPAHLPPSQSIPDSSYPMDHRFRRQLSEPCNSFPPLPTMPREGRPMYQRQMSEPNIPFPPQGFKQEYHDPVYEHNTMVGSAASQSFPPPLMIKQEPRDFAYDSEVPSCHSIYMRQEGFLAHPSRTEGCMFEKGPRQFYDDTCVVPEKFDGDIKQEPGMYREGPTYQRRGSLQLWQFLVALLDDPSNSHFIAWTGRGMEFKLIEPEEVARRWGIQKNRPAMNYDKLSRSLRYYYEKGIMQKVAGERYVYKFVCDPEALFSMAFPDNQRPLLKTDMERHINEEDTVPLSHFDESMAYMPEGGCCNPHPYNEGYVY

Chain of ETV5 (P41161 whole entry): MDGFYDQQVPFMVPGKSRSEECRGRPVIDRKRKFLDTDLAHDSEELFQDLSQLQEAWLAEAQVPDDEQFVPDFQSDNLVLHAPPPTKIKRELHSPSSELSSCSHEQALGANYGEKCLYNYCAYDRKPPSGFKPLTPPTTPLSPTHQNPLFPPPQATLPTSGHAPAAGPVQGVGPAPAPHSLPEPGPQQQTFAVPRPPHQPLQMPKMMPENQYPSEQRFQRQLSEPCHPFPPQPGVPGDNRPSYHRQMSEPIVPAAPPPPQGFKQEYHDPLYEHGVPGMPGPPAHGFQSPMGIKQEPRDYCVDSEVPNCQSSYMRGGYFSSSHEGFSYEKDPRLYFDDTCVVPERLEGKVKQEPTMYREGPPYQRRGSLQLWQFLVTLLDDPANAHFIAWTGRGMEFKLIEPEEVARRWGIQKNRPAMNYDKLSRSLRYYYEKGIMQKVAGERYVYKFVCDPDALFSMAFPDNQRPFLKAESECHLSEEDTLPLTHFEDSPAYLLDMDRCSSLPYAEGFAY
Chain of ELF1 (P32519 whole entry): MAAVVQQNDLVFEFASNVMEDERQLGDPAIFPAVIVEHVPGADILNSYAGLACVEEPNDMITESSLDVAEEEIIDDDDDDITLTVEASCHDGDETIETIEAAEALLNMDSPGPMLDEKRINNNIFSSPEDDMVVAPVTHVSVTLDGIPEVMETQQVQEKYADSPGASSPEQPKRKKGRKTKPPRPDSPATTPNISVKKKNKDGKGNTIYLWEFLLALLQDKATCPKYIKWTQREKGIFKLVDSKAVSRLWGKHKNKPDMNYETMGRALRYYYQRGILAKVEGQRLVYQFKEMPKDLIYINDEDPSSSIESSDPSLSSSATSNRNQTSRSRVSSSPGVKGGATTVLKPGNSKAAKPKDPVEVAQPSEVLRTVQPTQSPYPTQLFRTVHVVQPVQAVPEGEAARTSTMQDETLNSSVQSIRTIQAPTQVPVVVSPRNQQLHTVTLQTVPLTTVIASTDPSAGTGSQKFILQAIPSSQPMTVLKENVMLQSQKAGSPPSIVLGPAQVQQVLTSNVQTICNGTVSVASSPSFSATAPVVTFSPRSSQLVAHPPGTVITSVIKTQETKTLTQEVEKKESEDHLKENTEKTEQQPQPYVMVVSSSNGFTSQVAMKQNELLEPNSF
Chain of HSF1 (Q00613 whole entry): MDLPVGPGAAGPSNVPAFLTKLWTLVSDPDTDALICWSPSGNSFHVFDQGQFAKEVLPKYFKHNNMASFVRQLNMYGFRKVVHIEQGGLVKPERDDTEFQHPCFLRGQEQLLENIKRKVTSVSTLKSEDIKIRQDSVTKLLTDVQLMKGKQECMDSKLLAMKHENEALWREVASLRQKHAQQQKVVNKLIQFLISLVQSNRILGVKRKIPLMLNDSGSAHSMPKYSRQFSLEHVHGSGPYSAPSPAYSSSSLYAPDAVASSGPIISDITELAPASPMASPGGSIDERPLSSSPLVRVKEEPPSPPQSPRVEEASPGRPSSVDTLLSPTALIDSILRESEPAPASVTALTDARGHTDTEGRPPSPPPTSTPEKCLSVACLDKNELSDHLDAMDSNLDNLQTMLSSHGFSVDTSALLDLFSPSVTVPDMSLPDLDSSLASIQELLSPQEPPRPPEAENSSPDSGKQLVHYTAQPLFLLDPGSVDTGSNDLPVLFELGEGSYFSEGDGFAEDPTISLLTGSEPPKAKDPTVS
Chain of CRX (O43186 whole entry): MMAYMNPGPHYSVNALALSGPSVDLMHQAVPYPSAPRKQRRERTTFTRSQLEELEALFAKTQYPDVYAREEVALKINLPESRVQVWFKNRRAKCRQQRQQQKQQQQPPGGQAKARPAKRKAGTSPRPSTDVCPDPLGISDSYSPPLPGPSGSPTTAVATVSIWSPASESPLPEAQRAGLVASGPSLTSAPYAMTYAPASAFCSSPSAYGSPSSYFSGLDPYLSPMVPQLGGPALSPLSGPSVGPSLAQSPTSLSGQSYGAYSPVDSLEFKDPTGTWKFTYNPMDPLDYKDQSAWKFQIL

For TAAATC, the binding signal was 1.15 fold enrichment (6-mer frequency, TF over GST control) with FLI1; 1.28 fold enrichment (6-mer frequency, TF over GST control) with ELK1; 1.24 fold enrichment (6-mer frequency, TF over GST control) with GABPA; 1.2 fold enrichment (6-mer frequency, TF over GST control) in the experiment with ERG; 1.23 fold enrichment (6-mer frequency, TF over GST control) with ELF1; 1.17 fold enrichment (6-mer frequency, TF over GST control) in the experiment with EHF. The binding signal is 1.21 fold enrichment (6-mer frequency, TF over GST control) with SPI1; 1.12 fold enrichment (6-mer frequency, TF over GST control) in the experiment with SPIB; 1.35 fold enrichment (6-mer frequency, TF over GST control) with ELK3; 1.21 fold enrichment (6-mer frequency, TF over GST control) with FEV; 1.23 fold enrichment (6-mer frequency, TF over GST control) with ETV5; 1.9 fold enrichment (6-mer frequency, TF over GST control) in the experiment with HSF1. Further, the binding signal with SPIC is 1.2 fold enrichment (6-mer frequency, TF over GST control); in the experiment with ELF4, 1.3 fold enrichment (6-mer frequency, TF over GST control); in the experiment with ELK4, 1.27 fold enrichment (6-mer frequency, TF over GST control); in the experiment with ETV2, 1.12 fold enrichment (6-mer frequency, TF over GST control); with ELF3, 1.2 fold enrichment (6-mer frequency, TF over GST control); in the experiment with CRX, 2.81 fold enrichment (6-mer frequency, TF over GST control). In addition, in the experiment with ETV1, the binding signal is 1.26 fold enrichment (6-mer frequency, TF over GST control).

The values above are taken from article PMC7862700, “An all-to-all approach to the identification of sequence-specific readers for epigenetic DNA modifications on cytosine”.
